Reference: PubChem BioAssay (Tox21)
Values joined by “and” are separate entries in the source; they are usually repeats but may differ in a detail not shown here. Equal values may be shown once. Results filed as inconclusive are left out. A call without a number means that no potency is given here. A structure can be active in one record and inactive in another. Active and inactive are the calls of the source. Unless noted, calls come from the whole dose curve; as a rule, active = well fitted curve in the direction sought with a large enough effect in the repeat runs; inconclusive = weak or mixed curves; inactive = no such curve, though single readings can be large; an effect the other way counts as inactive or inconclusive.

What was measured:
[1] = qHTS assay to identify aromatase inhibitors - cell viability counter screen (AID 743084);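 note: cells stimulated with testosterone during compound exposure; nearly all actives have a fitted effect of over 55% in size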; note: potency is the fitted concentration of half-maximal effect
[2] = target: Aryl hydrocarbon receptor (Homo sapiens) (UniProt P35869); assay: qHTS assay to identify small molecule that activate the aryl hydrocarbon receptor (AhR) signaling pathway (AID 743085); note: nearly all actives have a fitted effect of over 15% in size; note: potency is the fitted concentration of half-maximal effect;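 for activation: HG2L7.5c1 human HepG2 liver cells with stably integrated DRE-driven firefly reporter; series mostly up to about 70 µM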
Outline: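 Luminescence read-out: ONE-Glo reagent, 30 min at room temperature, in HG2L7.5c1 HepG2 reporter cells treated 24 h at 37C. Viability was measured beforehand by CellTiter-Fluor fluorescence after 30 min at 37C.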

[3] = qHTS assay to identify small molecule that activate the aryl hydrocarbon receptor (AhR) signaling pathway - cell viability counter screen (AID 743086); note: nearly all actives have a fitted effect of over 45% in size; note: potency is the fitted concentration of half-maximal effect
Outline: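 HepG2-AhR-luc (HG2L7.5c1) cells, 4000/well, were preincubated 5 h at 37C, exposed to compound in qHTS format for 24 hr at 37C, then given CellTiter-Fluor for 30 min; viability was read as fluorescence in the reporter wells.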

[4] = target: Peroxisome proliferator-activated receptor gamma (Homo sapiens) (UniProt P37231); assay: qHTS assay to identify small molecule agonists of the peroxisome proliferator-activated receptor gamma (PPARg) signaling pathway (AID 743094; active = well fitted activation curve with a large enough effect in the signal ratio in the repeat runs, not every such curve was filed as active; the % refers to the signal ratio; note: potency is the fitted concentration of half-maximal effect)
Outline: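 Cells from the PPARg UAS-bla HEK293H line are plated and incubated 5 h at 37C. Compounds in DMSO are pinned in and left 17 h at 37C. LiveBLAzer B/G substrate is then added for 1 h at room temperature before fluorescence is measured.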

[5] = target: Peroxisome proliferator-activated receptor gamma (Homo sapiens) (UniProt P37231); assay: qHTS assay to identify small molecule antagonists of the peroxisome proliferator-activated receptor gamma (PPARg) signaling pathway (AID 743191; calls by dose curve; note: series mostly up to about 63 µM; nearly all actives have a fitted effect of over 30% in size)
Outline: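 GeneBLAzer PPARg UAS-bla HEK293H cells carrying a UAS-driven beta-lactamase reporter were plated at 3000 cells/well, preincubated 5 h at 37C, then given compound for 17 h at 37C; LiveBLAzer B/G FRET substrate was read after 1 h at room temperature.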

[6] = qHTS assay to identify small molecule antagonists of the peroxisome proliferator-activated receptor gamma (PPARg) signaling pathway - cell viability counter screen (AID 743194); conditions: Potency: co-treated with 50 nM rosiglitazone unless noted; note: nearly all actives have a fitted effect of over 55% in size
Outline: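 PPARg-UAS-bla HEK293H cells were plated, rested 5 h at 37 C, then treated with compounds plus rosiglitazone (50 nM final) for 17 h at 37 C; viability was then read by CellTiter-Glo luminescence after 30 min at room temperature.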

[7] = qHTS assay for small molecule agonists of the antioxidant response element (ARE) signaling pathway (AID 743202; active = well fitted activation curve with a large enough effect in the signal ratio in the repeat runs, not every such curve was filed as active; the % refers to the signal ratio; note: potency is the fitted concentration of half-maximal effect)
Outline: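 Steps: seed ARE-bla HepG2 cells (2,000/well); incubate 5 h at 37 C; add compounds by pin tool; incubate 16 h at 37 C; add FRET substrate; read fluorescence after 2 h at RT.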

[8] = qHTS assay for small molecule agonists of the antioxidant response element (ARE) signaling pathway - cell viability counter screen (AID 743203; calls by dose curve; note: nearly all actives have a fitted effect of over 55% in size; note: potency is the fitted concentration of half-maximal effect)
Outline: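 Cytotoxicity was tested in parallel with the ARE reporter screen. ARE-bla HepG2 cells were exposed to compounds for 16 hrs, and viability was taken from CellTiter-Glo luminescence.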

[9] = qHTS assay for small molecule activators of the heat shock response signaling pathway - cell viability counter screen (AID 743209); note: nearly all actives have a fitted effect of over 50% in size
Outline: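 Cytotoxicity counter screen run in parallel with the HSE beta-lactamase reporter, using the same wells. HeLa HSE-bla cells received compound for 5 h at 37 C; ATP-based CellTiter-Glo luminescence was measured after 30 min at room temperature.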

[10] = qHTS assay for small molecule activators of the heat shock response signaling pathway (AID 743210; active = well fitted activation curve with a large enough effect in the signal ratio in the repeat runs, with a control signal flat, not every such curve was filed as active; the % refers to the signal ratio;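 note: HeLa cells with beta-lactamase reporter driven by heat shock elements; series mostly up to about 63 µM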)
Outline: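 Activation of heat shock element-controlled beta-lactamase expression is measured in HeLa cells by LiveBLAzer FRET fluorescence, with compound exposure lasting 5 h at 37 C and substrate loading 2.5 h at room temperature.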

[11] = qHTS assay to identify small molecule agonists of the peroxisome proliferator-activated receptor delta (PPARd) signaling pathway - cell viability counter screen (AID 743211); note: nearly all actives have a fitted effect of over 55% in size
Outline: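 Read-out: CellTiter-Glo luminescence, 30 min RT, measured in the same wells as the beta-lactamase reporter. Cells: GeneBLAzer PPAR delta UAS-bla HEK293H, 3000 cells/well, compound exposure 17 h at 37C.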

[12] = target: Peroxisome proliferator-activated receptor delta (Homo sapiens) (UniProt Q03181); assay: qHTS assay to identify small molecule agonists of the peroxisome proliferator-activated receptor delta (PPARd) signaling pathway (AID 743212; calls by dose curve)
Outline: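 Cells expressing a UAS-driven beta-lactamase reporter (PPARd-bla HEK293H) were given test compounds after a 5 h settle and kept at 37 C. Reporter activity was then measured as FRET fluorescence using LiveBLAzer B/G substrate.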

[13] = target: Peroxisome proliferator-activated receptor delta (Homo sapiens) (UniProt Q03181); assay: qHTS assay to identify small molecule antagonists of the peroxisome proliferator-activated receptor delta (PPARd) signaling pathway (AID 743215; active = well fitted inhibition curve with a large enough effect in the signal ratio in the repeat runs, not every such curve was filed as active; the % refers to the signal ratio;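 note: cells stimulated with agonist L165041 at 300 nM final during compound exposure; series mostly up to about 62 µM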)
Outline: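 Cells: HEK293H with a UAS-driven beta-lactamase reporter responsive to PPARd. Compounds were co-added with L165041 (300 nM, final) and incubated 17 h at 37 C before a 2 h room-temperature FRET substrate step and fluorescence reading.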

[14] = qHTS assay to identify small molecule agonists of the farnesoid-X-receptor (FXR) signaling pathway - cell viability counter screen (AID 743218); note: nearly all actives have a fitted effect of over 45% in size
Outline: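 Cells were seeded, left 5 h at 37 C and 5% CO2, then dosed with compound in DMSO for 16 h. After the beta-lactamase FRET read, CellTiter-Glo was added and luminescence measured 30 min later.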

[15] = qHTS assay to identify small molecule antagonists of the farnesoid-X-receptor (FXR) signaling pathway - cell viability counter screen (AID 743221; active = well fitted cell-killing curve with a large enough effect in the repeat runs, not every such curve was filed as active; note: nearly all actives have a fitted effect of over 50% in size)
Outline: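 HEK 293T FXR-bla cells, 5 h pre-incubation; compound + CDCA 50 uM final, 16 h, 37 C; beta-lactamase FRET read first, then CellTiter-Glo luminescence, 30 min RT.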

[16] = target: Vitamin D3 receptor (Homo sapiens) (UniProt P11473); assay: qHTS assay to identify small molecule agonists of the vitamin D receptor (VDR) signaling pathway (AID 743222; calls by dose curve)
Outline: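 Cells carrying a VDR-driven beta-lactamase reporter are seeded at 2,000 per well and rested 4 h. Compounds in DMSO are added for 16 h at 37C, and FRET substrate fluorescence is measured after 2 h at room temperature.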

[17] = target: Vitamin D3 receptor (Homo sapiens) (UniProt P11473); assay: qHTS assay to identify small molecule antagonists of the vitamin D receptor (VDR) signaling pathway (AID 743223; active = well fitted inhibition curve with a large enough effect in the signal ratio in the repeat runs, not every such curve was filed as active; the % refers to the signal ratio)
Outline: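 Beta-lactamase reporter read-out: FRET substrate fluorescence after 2 h at room temperature, following 16 h exposure of VDR-bla cells to test compound plus 3 nM (final) 1alpha,25-dihydroxyvitamin D3 agonist at 37C.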

[18] = target: Bile acid receptor (Homo sapiens) (UniProt Q96RI1); assay: qHTS assay to identify small molecule antagonists of the farnesoid-X-receptor (FXR) signaling pathway (AID 743217; active = well fitted inhibition curve with a large enough effect in the signal ratio in the repeat runs, not every such curve was filed as active; the % refers to the signal ratio)
Outline: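 Cells carrying a UAS-driven beta-lactamase reporter (GeneBLAzer FXR-UAS-bla HEK 293T) were plated and rested 5 h at 37 °C. Compounds in DMSO were added alongside chenodeoxycholic acid agonist at 50 uM final and left 16 h at 37 °C before FRET substrate readout.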

[19] = target: Bile acid receptor (Homo sapiens) (UniProt Q96RI1); assay: qHTS assay to identify small molecule agonists of the farnesoid-X-receptor (FXR) signaling pathway (AID 743220; active = well fitted activation curve with a large enough effect in the signal ratio in the repeat runs, not every such curve was filed as active; the % refers to the signal ratio)
Outline: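 FXR-UAS-bla HEK 293T cells carrying a UAS-driven beta-lactamase reporter were plated for 5 h at 37C/5% CO2, then exposed to DMSO-dissolved Tox21 10K compounds for 16 h at 37C. A LiveBLAzer B/G FRET substrate was loaded for 2 h at room temperature before fluorescence reading.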

[20] = qHTS assay to identify small molecule antagonists of the peroxisome proliferator-activated receptor delta (PPARd) signaling pathway - cell viability counter screen (AID 743213); note: nearly all actives have a fitted effect of over 50% in size
Outline: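 Cytotoxicity counter screen: CellTiter-Glo luminescence read 30 min after addition, in the same wells as the reporter assay. There, PPARd UAS-bla HEK293H cells (3000/well) were treated 17 h at 37 C with compound and 300 nM L165041.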

Bile acid receptor (Homo sapiens), sequence (Q96RI1 whole entry, looked up): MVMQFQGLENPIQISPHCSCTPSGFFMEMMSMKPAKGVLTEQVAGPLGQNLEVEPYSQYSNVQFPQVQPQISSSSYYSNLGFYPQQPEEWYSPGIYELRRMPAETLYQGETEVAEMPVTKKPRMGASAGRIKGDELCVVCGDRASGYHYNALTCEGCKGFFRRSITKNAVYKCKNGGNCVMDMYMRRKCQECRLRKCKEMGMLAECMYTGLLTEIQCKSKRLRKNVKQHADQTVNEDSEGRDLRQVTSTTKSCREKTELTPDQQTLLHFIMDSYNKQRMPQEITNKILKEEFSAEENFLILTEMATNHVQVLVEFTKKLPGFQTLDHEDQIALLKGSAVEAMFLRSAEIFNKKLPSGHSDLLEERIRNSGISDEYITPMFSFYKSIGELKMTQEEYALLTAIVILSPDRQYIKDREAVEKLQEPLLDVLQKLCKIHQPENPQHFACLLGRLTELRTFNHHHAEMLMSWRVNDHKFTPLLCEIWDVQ
Peroxisome proliferator-activated receptor gamma (Homo sapiens), sequence (P37231 whole entry, looked up): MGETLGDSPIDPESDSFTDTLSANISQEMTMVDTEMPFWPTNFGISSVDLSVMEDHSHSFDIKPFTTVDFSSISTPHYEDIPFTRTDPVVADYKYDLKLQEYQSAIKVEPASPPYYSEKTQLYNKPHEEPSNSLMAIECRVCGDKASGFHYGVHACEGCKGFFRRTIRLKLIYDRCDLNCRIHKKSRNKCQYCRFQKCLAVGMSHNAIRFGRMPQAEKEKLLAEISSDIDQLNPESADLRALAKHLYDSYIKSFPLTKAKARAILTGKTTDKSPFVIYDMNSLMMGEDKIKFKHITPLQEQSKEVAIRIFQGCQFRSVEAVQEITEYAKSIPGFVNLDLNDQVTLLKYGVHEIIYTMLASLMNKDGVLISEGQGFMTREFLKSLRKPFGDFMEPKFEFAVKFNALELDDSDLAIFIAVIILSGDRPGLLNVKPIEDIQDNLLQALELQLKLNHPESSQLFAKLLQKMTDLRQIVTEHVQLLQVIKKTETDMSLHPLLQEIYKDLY
Peroxisome proliferator-activated receptor delta (Homo sapiens), sequence (Q03181 whole entry, looked up): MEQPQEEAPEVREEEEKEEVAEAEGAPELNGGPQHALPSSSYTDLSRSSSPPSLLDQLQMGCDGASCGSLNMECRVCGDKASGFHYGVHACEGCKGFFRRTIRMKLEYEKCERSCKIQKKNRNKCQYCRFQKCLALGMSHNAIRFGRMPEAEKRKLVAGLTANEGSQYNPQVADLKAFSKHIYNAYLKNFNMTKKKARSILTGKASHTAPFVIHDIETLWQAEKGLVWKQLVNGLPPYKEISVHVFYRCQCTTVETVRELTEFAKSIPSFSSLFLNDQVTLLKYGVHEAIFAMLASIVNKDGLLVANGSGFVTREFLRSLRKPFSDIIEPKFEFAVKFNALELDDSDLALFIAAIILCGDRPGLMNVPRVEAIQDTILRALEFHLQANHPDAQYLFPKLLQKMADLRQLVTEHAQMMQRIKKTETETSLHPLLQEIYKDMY
Vitamin D3 receptor (Homo sapiens), sequence (P11473 whole entry, looked up): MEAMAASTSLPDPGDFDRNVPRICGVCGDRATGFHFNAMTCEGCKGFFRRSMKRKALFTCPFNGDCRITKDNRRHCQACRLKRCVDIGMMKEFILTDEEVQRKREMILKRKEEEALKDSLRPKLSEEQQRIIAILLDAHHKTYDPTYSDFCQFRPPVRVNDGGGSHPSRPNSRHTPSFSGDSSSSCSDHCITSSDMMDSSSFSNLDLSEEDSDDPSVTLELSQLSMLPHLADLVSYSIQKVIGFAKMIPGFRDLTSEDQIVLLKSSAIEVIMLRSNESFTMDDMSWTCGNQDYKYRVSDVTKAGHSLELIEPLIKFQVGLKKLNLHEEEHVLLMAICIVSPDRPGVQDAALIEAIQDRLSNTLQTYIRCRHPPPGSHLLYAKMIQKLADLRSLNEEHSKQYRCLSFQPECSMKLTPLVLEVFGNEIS
Aryl hydrocarbon receptor (Homo sapiens), sequence (P35869 whole entry, looked up): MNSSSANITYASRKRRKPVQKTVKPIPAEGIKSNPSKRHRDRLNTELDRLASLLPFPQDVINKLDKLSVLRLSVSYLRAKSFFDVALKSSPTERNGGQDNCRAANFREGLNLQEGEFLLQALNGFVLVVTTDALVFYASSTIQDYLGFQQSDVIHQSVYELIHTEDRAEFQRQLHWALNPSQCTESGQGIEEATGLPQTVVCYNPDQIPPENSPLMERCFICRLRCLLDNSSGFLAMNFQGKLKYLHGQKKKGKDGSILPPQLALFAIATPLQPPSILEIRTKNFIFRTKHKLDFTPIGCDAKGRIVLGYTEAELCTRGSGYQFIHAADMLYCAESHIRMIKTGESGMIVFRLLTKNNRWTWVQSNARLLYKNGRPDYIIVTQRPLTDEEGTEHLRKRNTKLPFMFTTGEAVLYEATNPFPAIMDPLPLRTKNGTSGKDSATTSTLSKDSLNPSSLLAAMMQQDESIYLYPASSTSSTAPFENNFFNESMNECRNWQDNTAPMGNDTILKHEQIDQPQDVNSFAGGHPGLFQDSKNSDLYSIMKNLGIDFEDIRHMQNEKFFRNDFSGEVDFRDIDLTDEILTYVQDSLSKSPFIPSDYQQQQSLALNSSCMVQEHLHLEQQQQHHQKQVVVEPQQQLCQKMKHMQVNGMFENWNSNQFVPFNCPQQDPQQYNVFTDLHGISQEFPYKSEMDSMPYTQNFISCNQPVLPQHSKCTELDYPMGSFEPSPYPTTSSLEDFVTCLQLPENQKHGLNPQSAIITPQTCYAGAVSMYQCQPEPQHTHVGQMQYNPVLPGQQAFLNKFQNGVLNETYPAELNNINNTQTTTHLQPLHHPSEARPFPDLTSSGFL

Structure (SMILES) | Potency [1] | Potency [2] | Potency [3] | Potency [4] | Potency [5] | Potency [6] | Potency [7] | Potency [8] | Potency [9] | Potency [10] | Potency [11] | Potency [12] | Potency [13] | Potency [14] | Potency [15] | outcome [16] | outcome [17] | Potency [18] | outcome [19] | Potency [20]
CCCCC(CC)COC(=O)c1ccc(C(=O)OCC(CC)CCCC)c(C(=O)OCC(CC)CCCC)c1 (centres undefined) | inactive | inactive | inactive | inactive | inactive | inactive | inactive | inactive | inactive | inactive | inactive | inactive | inactive | inactive | inactive | inactive | inactive | – | – | –
CCCCCCCCOC(=O)c1ccccc1C(=O)OCCCCCCCC | inactive | inactive | inactive | inactive and 54.8 µM (active) | inactive | inactive | inactive | – | inactive | inactive | inactive | inactive | inactive | inactive | inactive | inactive | inactive | inactive | inactive | –
COP(=O)(OC)OC | inactive | inactive | inactive | inactive | inactive | inactive | inactive | inactive | inactive | inactive | inactive | inactive | inactive | – | inactive | inactive | inactive | inactive | inactive | –
CCC(C)c1cc([N+](=O)[O-])cc([N+](=O)[O-])c1O (centres undefined) | inactive and 27.3 µM (active) | inactive | inactive and 13.7 µM (active) | inactive | inactive | inactive | inactive and 611 nM (active) | inactive and 969 nM (active) | inactive | inactive | inactive | – | inactive | inactive | inactive | inactive | inactive | inactive | inactive | inactive
N#CC(Br)Br | inactive | inactive | inactive | inactive | inactive | inactive | 34.2 µM (active) | inactive | inactive | inactive | inactive | inactive | inactive | inactive | inactive | – | – | inactive | inactive | –
Cc1cccc(N)c1N | inactive | 11.8 µM (active) and 43.3 µM (active) | inactive | inactive | inactive | inactive | 9.36 µM (active) and 17.2 µM (active) | inactive | inactive | inactive | inactive | – | – | inactive | inactive | inactive | – | inactive | inactive | –
COc1ccc(C=O)cc1 | inactive | inactive | inactive | inactive | inactive | inactive | inactive | inactive | inactive | inactive | inactive | inactive | inactive | – | inactive | inactive | inactive | – | – | inactive
CNC(=O)Oc1cccc2c1OC(C)(C)O2 | inactive | inactive | inactive | inactive | inactive | – | – | inactive | inactive | inactive | inactive | – | inactive | inactive | inactive | inactive | – | inactive | inactive | inactive
Nc1ccc(Cl)c(Cl)c1 | inactive | 55.7 µM (active) and 61.1 µM (active) | inactive | inactive | – | – | inactive | – | inactive | inactive | inactive | inactive | inactive | – | inactive | inactive | inactive | – | – | inactive
CCCCN(CCCC)N=O | inactive | inactive | inactive | inactive | inactive | – | inactive | inactive | inactive | inactive | inactive | – | – | – | inactive | – | – | inactive | inactive | –
c1ccc(N=Nc2ccccc2)cc1 | inactive | inactive | inactive | inactive | inactive | – | inactive | inactive | inactive | inactive | inactive | – | – | inactive | inactive | inactive | inactive | – | – | –
C=CCN(CC=C)C(=O)C(Cl)Cl | inactive | inactive | inactive | inactive | inactive | – | inactive | inactive | inactive | inactive | inactive | inactive | inactive | inactive | inactive | inactive | inactive | – | – | inactive
Cc1c(COC(=O)[C@@H]2[C@H](/C=C(\Cl)C(F)(F)F)C2(C)C)cccc1-c1ccccc1 | inactive | inactive | inactive | inactive | – | inactive | inactive | inactive | inactive | inactive | inactive | inactive | – | – | inactive | inactive | inactive | – | inactive | inactive
Cc1ccccc1[N+](=O)[O-] | inactive | inactive | inactive | inactive | inactive | – | inactive | inactive | inactive | – | inactive | inactive | – | inactive | inactive | inactive | inactive | – | – | –
COP(=S)(OC)Oc1ccc([N+](=O)[O-])cc1 | inactive | inactive | inactive | inactive | – | – | – | inactive | inactive | inactive | inactive | inactive | inactive | – | inactive | inactive | – | inactive | inactive | inactive
OCC(O)CO | inactive | inactive | inactive | inactive | inactive | – | inactive | inactive | inactive | inactive | inactive | inactive | inactive | inactive | inactive | inactive | inactive | inactive | inactive | –
